Measurements taken from PubChem BioAssay (NCI).
This is part of a sample that, as a whole, favours compounds with a hit. Of some 83,000 tested, about 20% had one in any assay.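 The test compound was applied at a single concentration to cells in 96-well plates for 48 hours, and percent growth was recorded.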 Unmarked numbers belong to inactive results. The source made the active and inactive calls. How the source made its calls: active means growth percent below 10; inactive means the rest.

What was measured:
Assay in all cases: NCI-60 one-dose screen, 48 h (100 = growth as untreated, 0 = no growth, -100 = all killed)
Details in all cases: 10 µM unless noted
[1] = tested on: NCI-H23 lung
[2] = tested on: NCI-H226 lung
[3] = tested on: NCI-H322M lung
[4] = tested on: HOP-62 NSCLC
[5] = tested on: NCI-H460 lung
[6] = tested on: HOP-92 NSCLC
[7] = tested on: NCI-H522 lung
[8] = tested on: A549/ATCC NSCLC
[9] = tested on: 786-0 renal
[10] = tested on: COLO 205 colon
[11] = tested on: DU-145 prostate
[12] = tested on: MALME-3M melanoma
[13] = tested on: MDA-MB-231 breast
[14] = tested on: RXF 393 renal
[15] = tested on: SF-268 CNS
[16] = tested on: SF-295 CNS
[17] = tested on: SF-539 CNS
[18] = tested on: UACC-257 melanoma
[19] = tested on: M14 melanoma
[20] = tested on: K-562 leukemia

SMILES | growth [1] | growth [2] | growth [3] | growth [4] | growth [5] | growth [6] | growth [7] | growth [8] | growth [9] | growth [10] | growth [11] | growth [12] | growth [13] | growth [14] | growth [15] | growth [16] | growth [17] | growth [18] | growth [19] | growth [20]
FC(F)(F)c1cn(CCN2CCOCC2)c2ncnc(Cl)c12 | 66.1% | 101% | 87.4% | 55.9% | 84.3% | -62.3% (active) | 20.5% | 94.5% | 113% | 76.5% | 57.8% | 111% | 63.8% | 82.9% | 67.5% | 96.5% | 87% | 84% | 38% | 
COc1ccc(C(=O)Cn2cnc3c(Nc4cc(C(=O)Nc5ccc(N6CCN(CCO)CC6)cc5)ccc4C)ncnc32)cc1 | 98.2% | 96.9% | 101% | 97.3% | 108% | 121% | 87.8% | 108% | 98.5% | 104% | 105% | 116% | 110% | 113% | 98.6% | 93.2% | 98.2% | 104% | 95.3% | 
Nc1nc(Nc2ccc(OCc3cccc(F)c3)cc2)c2c(n1)[nH]c1ccc(O)cc12 | 6.71% (active) | -56.2% (active) | 3.43% (active) | -17% (active) | -49.2% (active) | -31.3% (active) | -76.2% (active) | -27.1% (active) | -96.6% (active) | -77.5% (active) | 10.4% | -69.5% (active) | -67.9% (active) | -76% (active) | -14.7% (active) | -69.2% (active) | -84% (active) | -31.2% (active) | -83% (active) | 
C=C1C(=O)O[C@H]2[C@H]1CC/C(COC(=O)c1ccc(Cl)nc1)=C\CC[C@@]1(C)O[C@@H]21 | 47.5% | -9.06% (active) | 68.4% | 57.1% | 56.1% | -40.1% (active) | -83.7% (active) | 39.7% | 9.88% (active) | -73.3% (active) | 12.4% | -51% (active) | -2.63% (active) | -73.1% (active) | 56.9% | 74.9% | -34.5% (active) | 34.4% | 9.23% (active) | 
O=c1c(-c2ccc3c(c2)OCO3)coc2c(CO)c(O)ccc12 | 56.8% | -35.6% (active) | 16.6% | -54.1% (active) | 9.52% (active) | -21.6% (active) | 36.7% | 49.2% | 23.6% | 113% | -20.8% (active) | -45.1% (active) | -33.6% (active) | -84% (active) | -43.3% (active) | 3.29% (active) | -9.82% (active) | 9.01% (active) | 45% | 
COc1ccccc1S(=O)(=O)Nc1ccc2c3c(cc(-c4cnn(C)c4)nc13)C(=O)N2C | 46.6% | 61.9% | 47.4% | 33.3% | 46.9% | 27.4% | 36% | 38.6% | 43.8% | 15.8% | 64.2% | 51.2% | 40.7% | 40.2% | 59.8% | 35.1% | 34.6% | 44.8% | 42.6% | 
COc1cc2ncnc(Oc3ccc(NC(=O)Nc4ccc(C5(C#N)CCCC5)cc4)c4ccccc34)c2cc1OC | 47.6% | 80.3% | 66.7% | 41.5% | 19.3% | -39.8% (active) | 37.8% | 25.6% | -40.7% (active) | 82.5% | 57.7% | 31.3% | 43.6% | 14.9% | 27% | 13.7% | 64.7% | 94.8% | 47.3% | 
CCn1c(SC)nnc1-c1cc2c([nH]c3ccccc32)c(-c2cccc(O)c2)n1 | 39.8% | 51.3% | 50.1% | 18.3% | 9.54% (active) | -1.11% (active) | 5.8% (active) | 26.5% | 1.6% (active) | 87.7% | 28.1% | 33.1% | 23.1% | -32.9% (active) | 32.4% | -20.1% (active) | -9.07% (active) | 57.4% | 10.8% | 
Cc1ccn2cc(Cc3cc(=O)oc4c3ccc3ccccc34)c(=O)nc2c1 | 96.6% | 96.6% | 101% | 91.7% | 106% | 98.8% | 75.1% | 89.9% | 95.5% | 102% | 110% | 99.8% | 97.6% | 106% | 94.8% | 96.1% | 93.7% | 86.3% | 96.8% | 
CC[C@H]1[C@@H]2C=C[C@@H]3[C@H]4C/C=C\C(=O)NCCC[C@@H]5NC(=O)/C(=C(O)/C=C/[C@@H]4C[C@@H]3[C@H]2C[C@H]1C)C5=O | 51% | 1.14% (active) | 35.7% | -49.9% (active) | -51.2% (active) | -20.4% (active) | 67.7% | 36.8% | -80.9% (active) | 66% | -94% (active) | -6.22% (active) | -2.91% (active) | -86.1% (active) | -55.5% (active) | -53.2% (active) | -20.8% (active) | 23.4% | -10.9% (active) | 
CCn1cc(/C=C2\Oc3cc(OCC#N)ccc3C2=O)c2cc(OC)ccc21 | 41.6% | 86.4% | 49.3% | 36.6% | 8.51% (active) | 71.2% | 56.7% | 41.1% | 38.3% | 8.22% (active) | 20.4% | 93.4% | 45.2% | -11.3% (active) | 55.9% | 16.7% | 3.56% (active) | 65.1% | 22.8% | 
CC(C)(C)OC(=O)N1CCN(CCn2cc(C(F)(F)F)c3c(Cl)ncnc32)CC1 | 44.8% | 108% | 96.2% | 88.6% | 59.3% | -23.1% (active) | -2.6% (active) | 96% | 107% | 102% | 39.8% | 112% | 57.9% | 47% | 69.5% | 99.6% | 97.3% | 85.4% | 14% | 
c1coc(CSc2ncnc3nc[nH]c23)c1 | 103% | 101% | 125% | 99.7% | 111% | 57.8% | 80% | 101% | 97% | 113% | 108% | 125% | 115% | 91.1% | 101% | 142% | 91.6% | 97.3% | 101% | 
CN(C)c1ncc(C#Cc2c(F)cccc2F)c2ccccc12 | 89.9% | 89.4% | 88.5% | 88.1% | 84% | 40.4% | 70.7% | 86.5% | 105% | 98.7% | 97.4% | 113% | 80.2% | 93.2% | 87.2% | 102% | 94.5% | 99% | 86.3% | 
O=C(O)c1ccc2nc(-c3ccc(OCCCCCOc4ccc(-c5nc6ccc(C(=O)O)cc6[nH]5)cc4)cc3)[nH]c2c1 | 46% | 63.4% | 91.5% | 91.9% | 109% | 100% |  | 81.7% | -20.8% (active) | 8.79% (active) | 120% | 173% | 105% | -11.8% (active) | 156% | 123% | 108% | 78.8% | 94.1% | 77.6%
